# HSF1 activator: increases HSF-1 driven luciferase reporter signal; activation, % at 9 µM; hit rate 1.7% among 300,000; AID 504408; NIH3T3-HGL HSF-1 luciferase reporter, MG132, 8 h; 100% = twice DMSO control signal;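 active means mean replicate activation of at least 50% with a set share of replicates each reaching 50%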;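 further: 0% = median of the neutral control wells and 100% = twice that signal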
# S1P3 antag: S1P3 (human) receptor antagonism. Q99500. inhibition, % at 4.98 µM. hit rate 0.27% among 170,000. CHO S1P3 NFAT-BLA reporter, FRET fluorescence, antagonist mode;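 active means inhibition above the plate cutoff, the mean inhibition of test wells on that plate plus 3 SD, cut at about 28% in these data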;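 further: cells challenged with S1P at its EC80 of 0.8 µM; blue over green emission ratio from cleaved BLA substrate after 4 h stimulation; 0% = S1P-stimulated wells and 100% = unstimulated DMSO-only wells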
# Target sequence (Q99500 whole entry, looked up): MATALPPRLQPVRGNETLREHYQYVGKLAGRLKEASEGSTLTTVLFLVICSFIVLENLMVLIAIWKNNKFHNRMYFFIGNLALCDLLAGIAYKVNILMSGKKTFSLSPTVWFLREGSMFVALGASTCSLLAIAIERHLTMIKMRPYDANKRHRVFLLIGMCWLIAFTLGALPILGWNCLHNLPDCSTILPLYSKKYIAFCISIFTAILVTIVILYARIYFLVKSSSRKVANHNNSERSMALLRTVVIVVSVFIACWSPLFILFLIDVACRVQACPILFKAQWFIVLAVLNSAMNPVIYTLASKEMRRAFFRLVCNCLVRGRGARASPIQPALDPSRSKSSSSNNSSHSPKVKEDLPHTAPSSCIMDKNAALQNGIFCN
# S1P4 agonist: agonists of human S1P4 receptor; S1P4-expressing cell line, agonist reporter assay; activation, % at 4.98 µM; AID 1509; O95977; hit rate 0.35% among 220,000; in the data active means activation above about 11%;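 further: 0% = DMSO vehicle and 100% = reference agonist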
# HSF1 inh: HSF1 inhibition; AID 2098; activity change, negative = inhibition, % at 7.5 µM (by protocol); NIH3T3-HGL HSE-luciferase, MG132-induced, luminescence 8 h; hits give low values; hit rate 0.77% among 300,000;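 active means more than half of replicate wells show activity change below -50%, luminescence cut by over half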;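 further: luciferase reports HSF-1 transcriptional activity via heat shock element; 0% = median of DMSO wells and -100% = zero luminescence signal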
# Hsp70 activator: Hsp70 transcriptional activation, primary screen; hit rate 0.04% among 200,000; HeLa Hsp70 promoter luciferase reporter, luminescence; scaled: vehicle 0, proteasome-inhibitor control 100%; activation, % at 10 µM;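 active means activation above the mean across all tested compounds plus 3 SD, cutoff set per campaign, cut at about 5.5% in these data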;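 further: 100% = MG132 at 30 µM as the positive control and 0% = DMSO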
# S1P4 antagonist: human S1P4 receptor antagonism. O95977. S1P4-expressing cells, antagonist mode, reporter read-out. inhibition, % at 4.98 µM. hit rate 0.26% among 220,000; in the data active means inhibition above about 29%;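 further: 0% = wells stimulated with agonist and 100% = vehicle wells without agonist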
# * = called active by the depositor; . = no result shown. The list is not random: actives were taken first. Their share in the collection is about 2.9%.
SMILES,HSF1 activator,S1P3 antag,S1P4 agonist,HSF1 inh,Hsp70 activator,S1P4 antagonist
COc1cc2cc(C(=O)N3CCOCC3)cc(-c3ccc(C)cc3)c2cc1OC,10,.,.,-3,.,.
Cc1ccc(S(=O)(=O)NC(=O)Nc2ccc(Cl)cn2)cc1,6,-5,2,-5,0,-4
Nc1[nH]c2cc([N+](=O)[O-])ccc2c1-c1ccccn1,1,.,.,-7,.,.
CCCCCN(C(=O)CCC(=O)OC(C)C(=O)NCc1ccccc1)c1c(N)n(CCCC)c(=O)[nH]c1=O (stereo not given),-5,.,.,0,.,.
CC(C)CC(=O)OC1C(N2CCOCC2)c2c(ccc(/C=C/C(=O)N3CCOCC3)c2O)OC1(C)C (stereo not given),1,-7,1,-1,0,-2
COc1cccc(-c2nnc3n2N=C(c2cc(OC)ccc2OC)CS3)c1,4,.,2,-7,0,-11
OC(COc1c(F)cc(Br)cc1F)CN1CCN(c2ccc(F)cc2)CC1 (stereo not given),-90,-68,0,-87*,0,-2
COCC(C)N1CCC(Oc2ccc(C(=O)N3CCCC3)cc2)CC1 (stereo not given),14,.,.,-3,.,.
Cc1ccc([N+](=O)[O-])c(OCCCN2CCC(Cc3ccccc3)CC2)c1,-71,.,.,-60*,.,.
COc1ccc(CCN(C)Cc2c(O)ccc3cc(Br)ccc23)cc1OC,204*,.,.,164,.,.
Cc1cc(N/C=C/C(=O)c2ccc(Br)cc2)no1,55*,.,0,32,0,1
CN(C)c1ccc(/C=C/C(=O)c2cc(Cl)ccc2O)cc1,13,-1,0,14,.,4
COC(=O)c1ccc(NC(=O)c2ccc3nc(C)sc3c2)cc1,-72,.,.,-68*,.,.
Cc1ccc(OCCOc2cccc(Br)c2)c([N+](=O)[O-])n1,88*,-9,-1,62,0,-21
CC(C)Oc1ccc(C(=O)Nc2cccc3cccnc23)cc1,10,2,0,-7,0,11
COc1cc(/C=C/C(=O)N2C(=O)c3cccc(N)c3C2=O)cc(OC)c1OC,130*,-6,-4,96,0,-8
CCn1c(C(=O)O)c(CC(=O)Nc2cccc(C(F)(F)F)c2)c2ccccc21,1,.,.,-7,.,.
Clc1ccc(CCNc2nc3ccccc3n3nnnc23)cc1,51*,.,0,26,0,-4
O=C(Cc1ccccc1)NNc1ccc2ccccc2c1,-67,4,-1,-63*,0,-1
Cc1cc(C)n2nc(SCC(=O)NC3CCCCC3C)nc2n1 (stereo not given),4,.,.,7,.,.
NC(=NCCc1ccccc1)NS(=O)(=O)c1ccccc1,-7,11,1,-11,0,-8
Cc1ccc(O)c(CNc2cnc3ccccc3c2)c1,30,.,.,20,.,.
Cc1ccccc1-c1nnc(SCc2ccccc2F)o1,74*,-13,2,38,0,1
O=S1(=O)N[C@H](c2ccccc2)C[C@H](c2ccc(C(F)(F)F)cc2)O1,-67,.,.,-56*,.,.
COc1ccc(C2=NN(C(C#N)c3ccc(OC)c(OC)c3)C(c3ccccc3)C2)cc1 (stereo not given),90*,.,3,32,0,9
SMILES,HSF1 activator,S1P3 antag,S1P4 agonist,HSF1 inh,Hsp70 activator,S1P4 antagonist
CCn1c(N)nc2c1c(=O)n(C)c(=O)n2C,11,24,-2,1,0,-2
CCN(CCO)c1nc(SC)nc2c1sc1nc(-c3ccco3)c3c(c12)CCC3,58*,.,0,36,0,-6
C=CCn1c(SCC(=O)NCCCC)nc2scc(-c3ccco3)c2c1=O,10,-19,1,32,0,-33
Cn1c(C(=O)NN)cc2cc(Oc3ccccc3)ccc21,3,.,.,-4,.,.
Nc1nnc(SCc2ccc(Cl)cc2)s1,27,.,2,11,0,-5
O=C1CC(Sc2nnnn2-c2ccccc2)C(=O)N1c1cccc(Cl)c1 (stereo not given),11,.,-1,26,0,-10
COc1ccc(OC)c(/C=C/C(=O)c2ccc3c(c2)OCCO3)c1,66*,.,.,53,.,.
COc1cccc(N2C(=O)CC(NNc3nc4ccccc4s3)C2=O)c1 (stereo not given),69*,-9,0,39,.,-1
COc1ccc(C(=O)NCCOC(C)C)cc1OC1CCN(C(C)=O)CC1,-6,.,.,-8,.,.
Cc1ccc(N2C(=O)CC(C)CC2=O)cc1,-2,.,.,3,.,.
COc1ccccc1NS(=O)(=O)c1ccc(NC(=O)Cc2cccs2)cc1,58*,6,1,14,0,-15
CN(Cc1ccccc1)C(=O)c1cc(-c2ccc(Br)cc2)on1,62*,6,0,18,0,-3
CN(C)c1ccc(C(=O)/C=C/c2ccco2)cc1,68*,-8,5,18,0,3
Cc1ccc(S(=O)(=O)NCCC(=O)N2CCN(S(=O)(=O)c3ccccc3)CC2)cc1C,-65,.,.,-55*,.,.
O=C(COC(=O)c1ccccc1OC(F)F)Nc1ccc2[nH]c(=O)[nH]c2c1,-1,.,.,1,.,.
CC1=C(C(=O)Nc2ccc(C)cc2C)C(c2cccs2)NC(=S)N1 (stereo not given),-3,.,-2,-6,0,-7
COc1ccc(-c2nnc(SCc3ccccc3F)o2)cc1,54*,.,0,33,0,8
CCOC(=O)c1c(C)[nH]c(C)c1C(=O)CSc1nnc(-c2ccc(OC(F)F)cc2)o1,-8,.,0,-8,0,-14
CCOc1ccccc1N(C)C(=O)Cn1ncc2c([nH]c3ccc(C)cc32)c1=O,16,.,.,5,.,.
Cc1ccc(CNC(=O)COC(=O)CCOc2ccc(C)cc2)cc1,8,.,.,8,.,.
CCOc1ccc2nc(COC(=O)c3cccc([N+](=O)[O-])c3)c(C(C)=O)[n+]([O-])c2c1,69*,9,1,27,.,-4
CCOC(=O)c1ccc2ncc(-c3ccccc3)nc2c1,62*,5,0,33,0,3
CC(=N/O)/C(C)=N\NC(=O)c1ccccn1,-73,-17,-3,-66*,0,4
Cc1ccc(CNC(=O)CCNS(=O)(=O)c2cccc3nsnc23)cc1,3,.,.,-7,.,.
Cc1ccc(CSc2nnc(SCC(=O)N/N=C/c3c(C)nn(-c4ccccc4)c3C)s2)cc1,65*,7,0,56,0,-13
SMILES,HSF1 activator,S1P3 antag,S1P4 agonist,HSF1 inh,Hsp70 activator,S1P4 antagonist
Cc1noc2ncnc(Sc3ccc(Cl)cc3)c12,72*,.,-2,53,0,24
C=CCO/N=C/C1C(=O)CC(C)(C)CC1=O,6,3,4,-8,0,-5
CCOC(=O)c1c(C)[nH]c(C(=O)Nc2ccc(C)c(Cl)c2)c1C,63*,-2,0,33,0,-8
CCOC(=O)c1c(C)n(C)c2ccc(OCC(O)CNCCc3ccccc3)cc12 (stereo not given),77*,.,.,33,.,.
Cc1ccc(-c2nc(-c3cccnc3)no2)c(C)c1,57*,8,0,21,0,-24
CCCCNC(=O)Nc1ccc(C2SCCS2)cc1,69*,-10,-1,47,.,2
